Experiment [1] deals with W2. Briefly: qHTS profiling for inhibitors of Plasmodium falciparum proliferation (AID 504749). Note: nearly all actives have a fitted effect of over 60% in size. Note: potency is the fitted concentration of half-maximal effect. To be noted: P. falciparum in erythrocytes, SYBR Green DNA, 72 h; series mostly up to 28.7 µM. In a few lines:
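Fluorescence of SYBR Green-bound parasite DNA, read at 485/535 nm, served as the growth measure. Infected erythrocytes were cultured with compound 72 h; artemisinin (0.29 uM) and DMSO wells defined the normalization range.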
Background: In qHTS, concentration-response curves come from the screen itself.

Experiment [2] concerns CRL-7250. The experiment can be described thus: Cytotoxic Profiling of Annotated Libraries Using Quantitative High-Throughput Screening (AID 1296008). For max response: % is set by controls: 0 for no effect and ±100 for the full control effect. Note: nearly all actives have a fitted effect of over 60% in size. Note: potency is the fitted concentration of half-maximal effect. To be noted: Five cell lines viability, CellTiter-Glo ATP luminescence, 48-72 h; max response: stronger effect = lower value. In a few lines:
(§1)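 Compounds were pin-transferred onto cells and incubated 48 or 72 hr at 37 degree Celsius, 95% humidity. CellTiter-Glo was added, plates sat 10 min at room temperature, then ATP-coupled luminescence was imaged as the viability read-out.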

In experiment [3] the test system is HEK293. The description is as above. To be noted: Five cell lines viability, CellTiter-Glo ATP luminescence, 48-72 h; max response: stronger effect = lower value. The essentials: as §1
In experiment [4] the test system is HaCat. Described as above. To be noted: Five cell lines viability, CellTiter-Glo ATP luminescence, 48-72 h; max response: stronger effect = lower value. In a few lines:
as §1
(ATP-based viability assays read luminescence as a measure of living cells.)

Experiment [5] deals with KB-3-1. The description is as above. To be noted: Five cell lines viability, CellTiter-Glo ATP luminescence, 48-72 h; max response: stronger effect = lower value. In a few lines: as §1
Experiment [6] relates to NIH3T3. The description is as above. To be noted: Five cell lines viability, CellTiter-Glo ATP luminescence, 48-72 h; max response: stronger effect = lower value. The essentials:
as §1

In experiment [7] the test system is HACAT. The experiment can be described thus: qHTS assay to identify novel small-molecules to repurpose for Merkel cell carcinoma treatment (AID 1296009). Note: nearly all actives have a fitted effect of over 60% in size. Note: potency is the fitted concentration of half-maximal effect. The following applies: MCC and control cell lines, CellTiter-Glo viability, 72 h; at 44.8 µM (top of the series) unless noted. In a few lines: (§2)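 Luminescence from CellTiter-Glo, read 10 min after addition at room temperature, reported viability following a 72 hr, 37 degree celsius treatment with NPC or MIPE compounds in titration; values normalized to plate controls.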

In experiment [8] the test system is MCC-13. The experiment is described as above. The following applies: MCC and control cell lines, CellTiter-Glo viability, 72 h; series mostly up to 46 µM. The essentials: as §2
The test system of experiment [9] is MCC-26. Described as above. The following applies: MCC and control cell lines, CellTiter-Glo viability, 72 h; series mostly up to 46 µM. The essentials: as §2
Experiment [10] relates to MKL-1. The description is as above. The following applies: MCC and control cell lines, CellTiter-Glo viability, 72 h; series mostly up to 46 µM. In a few lines: as §2
Experiment [11] deals with MKL-2. The description is as above. To be noted: MCC and control cell lines, CellTiter-Glo viability, 72 h; series mostly up to 46 µM. The essentials: as §2
Experiment [12] has as its system WaGa. The description is as above. To be noted: MCC and control cell lines, CellTiter-Glo viability, 72 h; series mostly up to 46 µM. The essentials: as §2
In experiment [13] the test system is C33A. Briefly: Primary qHTS to identify gynecologic anti-cancer compounds using libraries of approved drugs and bioactive compounds (AID 1345084). Note: % is set by controls: 0 for no effect and ±100 for the full control effect; nearly all actives have a fitted effect of over 55% in size. To be noted: Gynecologic cancer cell panel viability, ATPlite luminescence, 48 h; series mostly up to 57.5 µM. In a few lines:
(§3)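 Cells, 1,000 per well, plated 16 h, then exposed 48 h at 37 C to compounds. Viability by ATPlite luminescence after 15 min at room temperature.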

Experiment [14] relates to CAOV3. The description is as above. The following applies: Gynecologic cancer cell panel viability, ATPlite luminescence, 48 h; series mostly up to 57.5 µM. In a few lines:
as §3

Experiment [15] deals with CASKI. The experiment is described as above. The following applies: Gynecologic cancer cell panel viability, ATPlite luminescence, 48 h; series mostly up to 57.5 µM. The essentials: as §3
Experiment [16] has as its system Es-2. The experiment is described as above. The following applies: Gynecologic cancer cell panel viability, ATPlite luminescence, 48 h; series mostly up to 57.5 µM. In a few lines: as §3
Experiment [17] relates to HeLa. Described as above. The following applies: Gynecologic cancer cell panel viability, ATPlite luminescence, 48 h; series mostly up to 57.5 µM. The essentials: as §3
The subject of experiment [18] is HEK293T. Briefly: qHTS assay to identify novel small-molecules to repurpose for Merkel cell carcinoma treatment (AID 1296009). Note: nearly all actives have a fitted effect of over 60% in size. Note: potency is the fitted concentration of half-maximal effect. The following applies: MCC and control cell lines, CellTiter-Glo viability, 72 h; at 44.8 µM (top of the series) unless noted. In a few lines:
as §2

The subject of experiment [19] is UISO. The experiment is described as above. The following applies: MCC and control cell lines, CellTiter-Glo viability, 72 h; series mostly up to 46 µM. In a few lines: as §2
The test system of experiment [20] is NIH3T3. The description is as above. To be noted: MCC and control cell lines, CellTiter-Glo viability, 72 h; at 44.8 µM (top of the series). The essentials: as §2

The structures appear in SMILES notation. Results filed as inconclusive are left out. Values without a mark were called inactive. Activity calls are given as the source filed them. Calls come from the whole dose curve; as a rule, active = well fitted curve in the direction sought with a large enough effect; inconclusive = small, poorly fitted or top-dose-only effect, or another doubt; inactive = no such curve, though single readings can be large; an effect the other way counts as inactive or inconclusive.

With `Cc1cc(NS(=O)(=O)c2ccc(N)cc2)nc(C)n1`, the Potency entry in experiment [1], in [8], in [9], in experiment [10], in [11] and in experiment [12] was “inactive” throughout. In addition, the Potency result in experiment [13], in [14], in [15], in experiment [16] and in [17] was “inactive” throughout. The max response was -3.14% in experiment [2], -0.689% in experiment [3], 15.3% in experiment [5] and 4.17% in experiment [6]. For the same compound, the outcome in experiment [4] and in experiment [7] was inactive.

Consider `CCCCc1cc2ccccc2c(OCCN(C)C)n1`, for which the max response was -9.77% in experiment [2], -3.23% in experiment [5] and -15.9% in [6]. Also, the figures for the Potency in experiment [3] and in experiment [12] were 18.8 µM (active) and 21.1 µM (active), respectively. For the same compound, the call in experiment [4] and in [7] was inactive. Besides, the Potency result in experiment [8], in [10], in experiment [13], in [14], in [16] and in experiment [17] was “inactive” in each case.

`CN(C)CCOC(=O)C(c1ccccc1)C1(O)CCCC1` (stereo unspecified): the max response in [2] is -17.7%; in [5], -12%; in experiment [6], -1.59%. In addition, the call in experiment [3], in experiment [4], in [7] and in experiment [18] was inactive. Also, the Potency result in [8], in experiment [11], in experiment [19], in [13], in experiment [14] and in experiment [15] was “inactive” throughout. Further, the Potency result in [16] and in experiment [17] was “inactive” throughout.

As to `CC(O)Cn1cnc2c1c(=O)n(C)c(=O)n2C` (stereo unspecified), the max response in experiment [2] was 2.85%; in [3], 1.15%; in experiment [4], -17.4%; in experiment [5], 13.1%; in [6], -9.57%. The Potency result in [8], in [9], in experiment [10], in [11], in experiment [19] and in experiment [12] was “inactive” in each case. The Potency result in experiment [13], in experiment [14], in experiment [15], in [16] and in [17] was “inactive” throughout.

For `Cc1cc(C)cc(OCC2CNC(=O)O2)c1` (stereo unspecified), the max response was 2.93% in experiment [2]; 3.06% in experiment [3]; -13.4% in experiment [4]; 2.21% in experiment [5]; 0.518% in experiment [6]. The Potency entry in experiment [8], in experiment [9], in experiment [10], in experiment [11], in experiment [19] and in experiment [12] was “inactive” each time. Besides, the Potency result in experiment [13], in experiment [14], in experiment [15], in experiment [16] and in experiment [17] was “inactive” in each case.

As for `C=CCN1CCc2nc(N)sc2CC1`, the Potency result in experiment [1], in experiment [8], in experiment [9], in [10], in experiment [11] and in [19] was “inactive” throughout. Also, the Potency entry in [12], in [13], in [14], in [15], in [16] and in [17] was “inactive” each time. The max response in [2] is -5.69%; in experiment [3], 0.777%; in experiment [4] it was -12.6%; in experiment [5], 3.04%; in [6] it was 2.55%.

As to `CCc1oc2ccccc2c1C(=O)c1cc(Br)c(O)c(Br)c1`, the Potency result in [1], in experiment [8], in [9], in [10], in experiment [11] and in [13] was “inactive” throughout. The Potency result in experiment [15] and in experiment [16] was “inactive” each time. Besides, the max response in experiment [2] is 0.197%; in experiment [3] it was -23.3%; in experiment [5], -3.26%; in [6], -25.3%. The result in [4] and in [7] was inactive.

In the case of `O=C(O)CCc1nc2ccccc2[nH]1`, the max response in experiment [2] was -5.04%; in [3] it was -3.96%; in experiment [4] it was -3%; in experiment [5] it was -8.67%; in experiment [6], -8.19%. The Potency entry in [8], in experiment [9], in experiment [10], in [11], in experiment [19] and in experiment [12] was “inactive” each time. Moreover, the Potency result in [13], in [14], in experiment [15], in [16] and in experiment [17] was “inactive” each time.

As to `C/C=C/c1ccc(O)c(OC)c1`, the Potency entry in [1], in experiment [8], in [9], in [10], in experiment [19] and in experiment [12] was “inactive” throughout. For the same compound, the Potency entry in experiment [13], in experiment [15], in experiment [16] and in [17] was “inactive” each time. The max response was -0.654% in experiment [2], -2.94% in experiment [3], -3.67% in experiment [5] and -0.28% in [6]. Moreover, the result in experiment [4] and in experiment [7] was inactive.

Take `NCc1ccccc1Sc1ccccc1CO`: the Potency in experiment [1] was 4.78 µM (active). The max response was -5.17% in experiment [2], -7.72% in experiment [3], -3.87% in [4] and 6.51% in experiment [5]. In addition, the compound was called inactive in [6] and in experiment [20]. Further, the Potency entry in experiment [8], in [9], in experiment [10], in [11], in [19] and in experiment [13] was “inactive” throughout. In addition, the Potency entry in experiment [14], in experiment [15], in experiment [16] and in experiment [17] was “inactive” in each case.

Take `O=C(O)CCC(=O)Nc1ccc(S(=O)(=O)Nc2nccs2)cc1`: the Potency entry in [1], in [8], in experiment [9], in experiment [10], in experiment [11] and in experiment [19] was “inactive” each time. For the same compound, the Potency result in experiment [12], in [13], in [14], in experiment [15], in experiment [16] and in [17] was “inactive” in each case. Besides, the max response in experiment [2] is -7.17%; in experiment [3] it was -13.9%; in [4], -28.4%; in experiment [5] it was 14.8%; in experiment [6], -7.15%.

For `CN1CCN(C2=Nc3ccccc3Sc3ccc(Cl)cc32)CC1`, the Potency in experiment [1] was 3.79 µM (active). Further, the max response in [2] was -8.62%; in experiment [3], -15.3%; in experiment [4], -2.52%; in [5] it was -8.12%; in [6], -1.36%. The Potency entry in experiment [8], in [9], in experiment [10], in experiment [11], in experiment [19] and in experiment [13] was “inactive” in each case. For the same compound, the Potency entry in experiment [14], in experiment [15], in [16] and in experiment [17] was “inactive” each time.

Consider `O=C(O)C(Cc1cc(I)c(O)c(I)c1)c1ccccc1` (stereo unspecified), for which the Potency result in experiment [1], in experiment [8], in experiment [9], in experiment [10], in [11] and in experiment [19] was “inactive” each time. Moreover, the Potency entry in experiment [12], in [13], in [15], in experiment [16] and in experiment [17] was “inactive” in each case. In addition, the max response was -5.72% in experiment [2]; 1.09% in experiment [3]; -3.38% in [4]; -19.5% in experiment [5]; -19.3% in experiment [6].

Take `COC(=O)C(c1ccccc1Cl)N1CCc2sccc2C1` (stereo unspecified): the max response is -10.1% in experiment [2]; 4.89% in [3]; 4.22% in experiment [4]; -8.1% in experiment [5]; -4.69% in experiment [6]. Besides, the Potency entry in experiment [8], in experiment [9], in experiment [10], in experiment [11], in [19] and in experiment [12] was “inactive” in each case. Besides, the Potency entry in experiment [13], in experiment [15], in experiment [16] and in experiment [17] was “inactive” each time.

The values are drawn from PubChem BioAssay (NCATS).
